From ChEMBL document CHEMBL1961873, “Compounds: GSK PKIS; Assays: Nanosyn kinase panel” (2012) come the findings set out here.

Assay [1] concerns the target Dual specificity protein kinase CLK3 (Homo sapiens) (UniProt P49761). The settings on record: at 1 µM.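 Also: each value is the mean inhibition of CLK3.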
Assay [2] has as its target Dual specificity tyrosine-phosphorylation-regulated kinase 1A (Homo sapiens) (UniProt Q13627). The settings on record: at 0.1 µM.
Assay [3] shares this target. The settings on record: at 1 µM.
The target of assay [4] is Dual specificity tyrosine-phosphorylation-regulated kinase 1B (Homo sapiens) (UniProt Q9Y463). As to conditions: at 0.1 µM.
Assay [5] shares this target. As to conditions: at 1 µM.
For assay [6], the target named is T1, Dual specificity tyrosine-phosphorylation-regulated kinase 2 (Homo sapiens) (UniProt Q92630).
T1 sequence (whole entry): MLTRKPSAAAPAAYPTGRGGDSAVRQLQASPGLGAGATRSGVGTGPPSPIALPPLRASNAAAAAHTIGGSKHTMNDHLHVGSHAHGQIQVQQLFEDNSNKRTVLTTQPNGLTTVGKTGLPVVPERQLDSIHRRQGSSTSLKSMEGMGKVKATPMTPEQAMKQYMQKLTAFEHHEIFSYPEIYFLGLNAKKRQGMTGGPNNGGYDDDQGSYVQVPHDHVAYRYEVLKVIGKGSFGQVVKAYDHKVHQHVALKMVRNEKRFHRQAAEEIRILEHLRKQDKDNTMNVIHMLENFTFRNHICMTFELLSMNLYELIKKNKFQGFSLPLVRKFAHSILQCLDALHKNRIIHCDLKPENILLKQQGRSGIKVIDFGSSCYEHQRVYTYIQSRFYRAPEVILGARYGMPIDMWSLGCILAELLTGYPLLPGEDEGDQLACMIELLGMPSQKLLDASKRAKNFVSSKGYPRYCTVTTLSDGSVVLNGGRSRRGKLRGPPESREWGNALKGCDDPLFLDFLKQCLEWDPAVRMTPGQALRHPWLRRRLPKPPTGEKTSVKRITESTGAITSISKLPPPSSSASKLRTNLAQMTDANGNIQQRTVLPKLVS
The settings on record: at 0.1 µM.

Assay [7] addresses T1, Dual specificity tyrosine-phosphorylation-regulated kinase 2 (Homo sapiens). As to conditions: at 1 µM.
The target of assay [8] is Glycogen synthase kinase-3 alpha (Homo sapiens) (UniProt P49840). As to conditions: at 0.1 µM.
Assay [9] shares this target. The settings on record: at 1 µM.
Assay [10] concerns the target Glycogen synthase kinase-3 beta (Homo sapiens) (UniProt P49841). As to conditions: at 0.1 µM.
The target is the same in assay [11]. The settings on record: at 1 µM.
Assay [12] addresses Homeodomain-interacting protein kinase 1 (Homo sapiens) (UniProt Q86Z02). As to conditions: at 0.1 µM.
Assay [13] has the same target. The settings on record: at 1 µM.
The target of assay [14] is T2, Homeodomain-interacting protein kinase 4 (Homo sapiens) (UniProt Q8NE63).
T2 sequence (whole entry): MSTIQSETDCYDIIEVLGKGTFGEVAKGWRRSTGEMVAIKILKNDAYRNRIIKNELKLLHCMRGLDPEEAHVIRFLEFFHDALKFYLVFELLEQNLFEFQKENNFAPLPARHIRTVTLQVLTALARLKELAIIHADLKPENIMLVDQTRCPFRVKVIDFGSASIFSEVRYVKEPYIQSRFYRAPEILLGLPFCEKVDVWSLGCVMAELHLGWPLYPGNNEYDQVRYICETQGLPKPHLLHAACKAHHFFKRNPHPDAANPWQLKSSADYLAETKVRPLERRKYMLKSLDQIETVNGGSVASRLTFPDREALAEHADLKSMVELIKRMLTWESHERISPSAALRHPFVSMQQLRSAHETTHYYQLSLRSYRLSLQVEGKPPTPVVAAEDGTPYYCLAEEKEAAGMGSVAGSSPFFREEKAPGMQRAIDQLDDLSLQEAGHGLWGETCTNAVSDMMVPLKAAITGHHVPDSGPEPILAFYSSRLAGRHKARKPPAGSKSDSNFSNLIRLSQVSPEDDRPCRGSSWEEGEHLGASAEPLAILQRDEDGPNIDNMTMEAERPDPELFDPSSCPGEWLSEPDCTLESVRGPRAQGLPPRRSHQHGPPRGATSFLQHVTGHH
The settings on record: at 0.1 µM.

In assay [15] the target is T2, Homeodomain-interacting protein kinase 4 (Homo sapiens). As to conditions: at 1 µM.
Assay [16] deals with Mitogen-activated protein kinase 9 (Homo sapiens) (UniProt P45984). The settings on record: at 0.1 µM.
The target is the same in assay [17]. As to conditions: at 1 µM.
The target in assay [18] is Mitogen-activated protein kinase 1 (Homo sapiens) (UniProt P28482). The settings on record: at 0.1 µM.
Assay [19] has the same target. As to conditions: at 1 µM.
In assay [20] the target is Mitogen-activated protein kinase 3 (Homo sapiens) (UniProt P27361). The settings on record: at 0.1 µM.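 Also: each value is a mean inhibition figure.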
Sequence of Mitogen-activated protein kinase 3 (Homo sapiens) (P27361 whole entry): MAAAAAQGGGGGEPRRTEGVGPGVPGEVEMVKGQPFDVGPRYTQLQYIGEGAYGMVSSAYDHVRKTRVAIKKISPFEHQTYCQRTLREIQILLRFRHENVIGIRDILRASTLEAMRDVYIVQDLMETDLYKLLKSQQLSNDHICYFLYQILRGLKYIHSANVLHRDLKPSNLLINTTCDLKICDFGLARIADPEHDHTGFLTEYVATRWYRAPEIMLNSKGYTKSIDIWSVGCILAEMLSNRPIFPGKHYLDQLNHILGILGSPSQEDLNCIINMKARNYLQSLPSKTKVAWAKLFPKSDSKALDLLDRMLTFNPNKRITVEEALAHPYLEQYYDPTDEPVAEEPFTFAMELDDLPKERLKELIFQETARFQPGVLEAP

Sequence of Dual specificity tyrosine-phosphorylation-regulated kinase 1B (Homo sapiens) (Q9Y463 whole entry, looked up): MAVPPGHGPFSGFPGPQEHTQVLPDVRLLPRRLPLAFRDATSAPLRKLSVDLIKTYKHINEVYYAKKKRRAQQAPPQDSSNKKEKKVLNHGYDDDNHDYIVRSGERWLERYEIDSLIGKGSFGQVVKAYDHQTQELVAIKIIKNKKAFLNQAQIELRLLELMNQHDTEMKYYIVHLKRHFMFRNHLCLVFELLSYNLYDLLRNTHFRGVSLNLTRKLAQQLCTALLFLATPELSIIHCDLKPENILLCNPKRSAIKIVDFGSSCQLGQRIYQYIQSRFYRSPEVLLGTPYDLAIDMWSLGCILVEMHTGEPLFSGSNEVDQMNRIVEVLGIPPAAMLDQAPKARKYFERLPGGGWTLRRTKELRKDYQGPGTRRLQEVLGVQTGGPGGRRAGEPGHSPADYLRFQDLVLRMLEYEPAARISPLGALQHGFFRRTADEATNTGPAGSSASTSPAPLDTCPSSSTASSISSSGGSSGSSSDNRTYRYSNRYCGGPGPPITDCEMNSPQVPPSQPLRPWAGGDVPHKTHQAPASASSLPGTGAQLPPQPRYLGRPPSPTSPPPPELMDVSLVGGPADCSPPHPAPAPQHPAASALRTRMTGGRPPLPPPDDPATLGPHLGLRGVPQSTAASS
Sequence of Glycogen synthase kinase-3 alpha (Homo sapiens) (P49840 2-483 limits assumed): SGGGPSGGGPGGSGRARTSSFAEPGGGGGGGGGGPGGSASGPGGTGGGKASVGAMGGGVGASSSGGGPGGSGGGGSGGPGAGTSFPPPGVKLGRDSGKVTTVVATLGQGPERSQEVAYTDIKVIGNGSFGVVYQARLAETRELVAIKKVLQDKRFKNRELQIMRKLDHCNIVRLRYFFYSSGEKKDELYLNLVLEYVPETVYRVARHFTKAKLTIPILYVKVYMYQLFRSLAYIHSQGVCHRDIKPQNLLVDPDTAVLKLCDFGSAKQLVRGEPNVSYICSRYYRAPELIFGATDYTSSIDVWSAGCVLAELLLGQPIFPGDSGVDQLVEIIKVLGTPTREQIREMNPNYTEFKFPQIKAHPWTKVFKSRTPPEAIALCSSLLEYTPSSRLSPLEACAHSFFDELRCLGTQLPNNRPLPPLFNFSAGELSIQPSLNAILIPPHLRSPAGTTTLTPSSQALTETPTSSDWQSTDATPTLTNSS
Sequence of Homeodomain-interacting protein kinase 1 (Homo sapiens) (Q86Z02 whole entry, looked up): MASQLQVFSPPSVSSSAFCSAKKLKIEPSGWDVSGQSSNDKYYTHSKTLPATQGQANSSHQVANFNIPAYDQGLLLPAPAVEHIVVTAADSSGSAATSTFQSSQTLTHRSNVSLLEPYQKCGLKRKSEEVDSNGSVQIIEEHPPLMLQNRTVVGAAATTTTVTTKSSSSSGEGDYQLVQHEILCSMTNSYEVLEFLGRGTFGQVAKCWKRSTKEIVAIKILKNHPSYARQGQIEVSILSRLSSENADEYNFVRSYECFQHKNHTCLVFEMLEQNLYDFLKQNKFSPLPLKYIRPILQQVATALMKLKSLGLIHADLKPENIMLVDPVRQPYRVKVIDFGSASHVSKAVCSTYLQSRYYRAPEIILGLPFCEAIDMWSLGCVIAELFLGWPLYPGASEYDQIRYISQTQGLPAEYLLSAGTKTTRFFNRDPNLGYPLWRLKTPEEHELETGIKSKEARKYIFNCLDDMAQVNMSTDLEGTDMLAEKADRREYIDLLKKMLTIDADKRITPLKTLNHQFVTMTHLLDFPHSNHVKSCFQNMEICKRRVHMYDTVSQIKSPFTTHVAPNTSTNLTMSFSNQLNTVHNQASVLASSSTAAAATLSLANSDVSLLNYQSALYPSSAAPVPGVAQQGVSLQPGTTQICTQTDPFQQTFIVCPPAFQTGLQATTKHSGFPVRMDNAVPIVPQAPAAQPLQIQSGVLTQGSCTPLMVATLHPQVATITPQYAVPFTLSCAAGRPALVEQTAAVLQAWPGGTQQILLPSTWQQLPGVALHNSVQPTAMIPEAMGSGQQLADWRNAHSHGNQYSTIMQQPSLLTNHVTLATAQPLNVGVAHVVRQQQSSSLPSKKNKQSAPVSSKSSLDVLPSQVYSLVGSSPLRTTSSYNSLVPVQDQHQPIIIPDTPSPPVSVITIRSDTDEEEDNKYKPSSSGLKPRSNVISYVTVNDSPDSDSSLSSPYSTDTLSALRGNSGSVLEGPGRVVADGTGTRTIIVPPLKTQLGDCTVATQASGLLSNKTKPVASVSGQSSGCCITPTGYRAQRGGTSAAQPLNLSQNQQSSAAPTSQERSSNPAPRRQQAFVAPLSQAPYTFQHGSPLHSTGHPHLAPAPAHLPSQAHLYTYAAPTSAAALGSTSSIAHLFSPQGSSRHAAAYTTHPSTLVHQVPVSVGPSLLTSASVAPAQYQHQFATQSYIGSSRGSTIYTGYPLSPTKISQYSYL
Sequence of Glycogen synthase kinase-3 beta (Homo sapiens) (P49841 whole entry, looked up): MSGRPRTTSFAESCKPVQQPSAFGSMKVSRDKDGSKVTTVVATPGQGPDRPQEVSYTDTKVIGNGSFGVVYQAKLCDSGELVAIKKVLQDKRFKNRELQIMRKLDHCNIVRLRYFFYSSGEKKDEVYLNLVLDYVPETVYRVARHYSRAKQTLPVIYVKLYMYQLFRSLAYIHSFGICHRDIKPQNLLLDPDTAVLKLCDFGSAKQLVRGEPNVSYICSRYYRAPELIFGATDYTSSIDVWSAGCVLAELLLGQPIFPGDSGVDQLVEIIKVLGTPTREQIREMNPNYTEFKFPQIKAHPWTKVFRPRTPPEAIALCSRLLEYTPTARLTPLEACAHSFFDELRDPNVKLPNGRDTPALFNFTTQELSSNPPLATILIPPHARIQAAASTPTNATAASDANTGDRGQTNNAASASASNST
Sequence of Mitogen-activated protein kinase 1 (Homo sapiens) (P28482 whole entry): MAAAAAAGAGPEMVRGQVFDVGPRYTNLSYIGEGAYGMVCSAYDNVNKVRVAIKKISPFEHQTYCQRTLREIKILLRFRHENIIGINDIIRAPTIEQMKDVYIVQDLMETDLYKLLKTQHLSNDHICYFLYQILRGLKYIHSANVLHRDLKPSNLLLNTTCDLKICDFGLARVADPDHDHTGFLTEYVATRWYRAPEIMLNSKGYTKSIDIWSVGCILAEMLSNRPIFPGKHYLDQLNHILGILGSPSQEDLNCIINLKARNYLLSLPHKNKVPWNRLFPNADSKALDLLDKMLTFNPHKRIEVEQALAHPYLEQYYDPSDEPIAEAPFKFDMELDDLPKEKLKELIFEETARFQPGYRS
Sequence of Mitogen-activated protein kinase 9 (Homo sapiens) (P45984 whole entry, looked up): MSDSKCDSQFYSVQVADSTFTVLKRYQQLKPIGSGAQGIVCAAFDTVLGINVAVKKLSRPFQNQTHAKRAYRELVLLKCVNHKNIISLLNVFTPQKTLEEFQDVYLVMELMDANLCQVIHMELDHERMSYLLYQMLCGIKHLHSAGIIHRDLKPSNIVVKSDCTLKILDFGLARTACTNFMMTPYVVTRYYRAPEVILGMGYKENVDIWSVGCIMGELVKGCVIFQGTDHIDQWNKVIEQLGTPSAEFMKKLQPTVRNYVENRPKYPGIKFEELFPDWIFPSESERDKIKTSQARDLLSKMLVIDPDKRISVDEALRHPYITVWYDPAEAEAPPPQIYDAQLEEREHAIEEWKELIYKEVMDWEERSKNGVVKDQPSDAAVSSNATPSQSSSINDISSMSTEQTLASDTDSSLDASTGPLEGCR
Sequence of Dual specificity protein kinase CLK3 (Homo sapiens) (P49761 whole entry, looked up): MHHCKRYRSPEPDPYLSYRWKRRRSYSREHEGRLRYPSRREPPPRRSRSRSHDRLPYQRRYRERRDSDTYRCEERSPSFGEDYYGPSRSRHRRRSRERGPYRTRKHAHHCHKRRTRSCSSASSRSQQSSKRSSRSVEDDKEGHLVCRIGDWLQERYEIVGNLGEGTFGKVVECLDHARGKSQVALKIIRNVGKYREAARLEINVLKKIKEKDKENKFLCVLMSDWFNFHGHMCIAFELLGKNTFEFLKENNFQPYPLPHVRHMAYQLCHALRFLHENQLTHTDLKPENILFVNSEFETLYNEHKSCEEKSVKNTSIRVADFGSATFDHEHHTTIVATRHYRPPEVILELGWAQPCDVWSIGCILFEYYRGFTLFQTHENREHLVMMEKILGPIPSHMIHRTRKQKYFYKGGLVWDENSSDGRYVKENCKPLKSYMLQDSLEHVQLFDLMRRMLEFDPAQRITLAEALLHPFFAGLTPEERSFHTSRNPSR

As to `COc1ccc(-c2nn3ncccc3c2-c2ccnc(Nc3ccc4c(c3)OCCO4)n2)cc1`, the inhibition is -0.46% in [1]; -0.47% in assay [2]; -2.81% in [3]; -0.35% in assay [4]; -3.65% in assay [5]; 0.08% in assay [6]. Further, the inhibition is -3.08% in [7]; 0.99% in assay [8]; 2.53% in assay [9]; -0.07% in [10]; 5.33% in assay [11]; -7.34% in assay [12]. Moreover, the inhibition in [13] was -0.07%; in [14], 0.08%; in [15], -1.16%; in [16], 13%; in assay [17], 64.6%; in assay [18], -0.01%. The inhibition in [19] came out at 0.95%; in assay [20], 3.56%.

Turning to `N#Cc1c(NC(=O)CN2CCOCC2)sc2c1CCCC2`, the inhibition in [1] is 7.77%; in [2], 7.33%; in assay [3], 11%; in assay [4], 4.95%; in assay [5], 8.26%; in assay [6], 1.96%. Moreover, the inhibition in [7] was determined as 4.75%; in assay [8], 10.6%; in [9] it was 9.38%; in [10] it was 11%; in assay [11] it was 7.42%; in assay [12], 6.67%. Besides, the inhibition was 10.1% in [13]; 7.62% in assay [14]; 6.09% in assay [15]; 4.4% in [16]; 9.83% in [17]; 4.06% in assay [18]. In addition, the inhibition was determined as 4.79% in assay [19] and 3.09% in assay [20].

Take `CC(C)(CO)CNC(=O)c1ccc2c(c1)/C(=N/Nc1ccc(S(N)(=O)=O)cc1)C(=O)N2`: the inhibition was 9.15% in assay [1]; -0.06% in assay [2]; 7.83% in [3]; -0.36% in assay [4]; 1% in assay [5]; 0.82% in [6]. For the same compound, the inhibition was 9.64% in [7]; 23.2% in [8]; 65.2% in assay [9]; 22.4% in assay [10]; 66.8% in [11]; -4.78% in [12]. The inhibition was 13.1% in assay [13]; -0.55% in assay [14]; 4.55% in [15]; -0.59% in assay [16]; 8.39% in assay [17]; 8.62% in assay [18]. For the same compound, the values for the inhibition in [19] and in assay [20] were 42.1% and 1.78%, respectively.

`COc1ccc(-c2cc(-c3c[nH]nc3-c3ccccn3)ccn2)cc1`: the inhibition in assay [1] is 1.7%; in assay [2] it was 2.83%; in assay [3] it was 6.71%; in [4] it was -0.15%; in assay [5], 2.54%; in [6], 4.14%. Further, the inhibition in [7] turned out to be 3.1%; in assay [8], 3.67%; in assay [9], 5.27%; in [10] it was 3.56%; in assay [11], 6.22%; in [12] it was 4.42%. The inhibition in assay [13] is 4.88%; in [14], 2.68%; in [15], -2.34%; in [16], 4.47%; in [17], 9.74%; in assay [18], 4.07%. In addition, the inhibition in [19] is 5.26%; in assay [20], 3.56%.

On to `CC(=O)NCc1cccc(C#Cc2cncnc2Nc2ccc(OCc3cccc(F)c3)c(Cl)c2)c1`, for which the inhibition in assay [1] stood at 0.27%; in assay [2] it was 1.8%; in [3], 6.71%; in assay [4], 0.66%; in assay [5], 1.17%; in assay [6] it was 1.17%. The inhibition was -0.66% in assay [7]; 3.24% in assay [8]; 8.35% in assay [9]; 2.82% in assay [10]; 7.42% in [11]; -1.17% in assay [12]. The inhibition in assay [13] was 0.08%; in [14] it was -1.54%; in [15] it was 2.87%; in assay [16] it was 0.88%; in assay [17] it was 0.54%; in assay [18], 0.71%. In addition, the inhibition in assay [19] is 1.78%; in assay [20] it was -0.54%.

Take `CCN(CC)S(=O)(=O)c1ccc(OC)c(Nc2ncc(-c3ccccc3)o2)c1`: the inhibition was 8.6% in [1]; 1.08% in [2]; 10.9% in assay [3]; 1.93% in assay [4]; 14.7% in assay [5]; 1.64% in assay [6]. Also, the inhibition in [7] was determined as 6.15%; in assay [8], 0.34%; in assay [9], 2.7%; in assay [10], 0.79%; in assay [11] it was 3.89%; in assay [12], 1.49%. Also, the inhibition is 10.2% in assay [13]; 2.17% in assay [14]; 17.8% in assay [15]; 2.31% in [16]; 1.02% in assay [17]; -1.7% in assay [18]. The inhibition is -0.08% in [19] and 1.68% in assay [20].

With `c1ccc(COc2ccc(Nc3ncnc4ccc(-c5ccco5)cc34)cc2)cc1`, the inhibition in assay [1] was -0.29%; in assay [2] it was -1.32%; in assay [3], 3.87%; in assay [4] it was -0.39%; in assay [5], 0.34%; in assay [6], 0.31%. Further, the inhibition in [7] was -1.53%; in assay [8], 1.11%; in assay [9], 1.51%; in [10], 0.28%; in [11] it was 2.25%; in [12], -3.03%. Besides, the inhibition in assay [13] is -3.68%; in assay [14], 0.31%; in [15], 1.89%; in assay [16], 1.39%; in assay [17] it was 1.07%; in [18], 2.65%. In addition, the inhibition in [19] was -3.36%; in assay [20], 0.95%.
